Screens from PubChem.
Only some compounds are listed: those with a hit (about 19% of all), similar ones and a draw of the others.
TDP1 cell CPT – growth inhibition of DT40 Tdp1-/-;hTDP1 cells with camptothecin (screen for TDP1 inhibitors) | chicken DT40 Tdp1-/-;hTDP1 cells + 20 nM CPT, ATP luminescence, 48 h | Potency, µM (doses to about 46.2 µM), for inactives: at the top dose activity change, negative = growth inhibition, usual class: inhibitors | actives 12% (n = 420,000); note: potency is the fitted concentration of half-maximal effect; nearly all actives have a fitted effect of over 55% in size
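Chicken DT40 Tdp1-/- cells stably complemented with human TDP1 were seeded at 400 cells/well in medium containing 20 nM camptothecin, exposed to pin-transferred compounds, and grown at 37 °C for at least 48 hr. Viability was read as ATP luminescence.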
HT1080NT lethal – kills 2HG-producing HT-1080-NT fibrosarcoma cells. HT-1080-NT fibrosarcoma viability, CellTiter-Glo ATP luminescence, 48 h. Potency, µM (top dose mostly 46.1 µM), without a hit: at the top dose activity, negative = less viability, actives largely listed as cytotoxic. actives 1.6% (n = 360,000);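 note: NT is the 2HG producing partner of a matched IDH1 knockdown line; potency is the fitted concentration of half-maximal effect; 0% = DMSO-treated cells and -100% = media-only wells without cells; nearly all actives have a fitted effect of over 55% in size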
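750 cells/well, RPMI + 5% FBS; 2 h settle, compound pin-transfer, 48 h at 37 degrees C. CellTiter-Glo 10 min RT, luminescence. Normalized to DMSO and media-only wells.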
ELG1 DNA repair – ELG1-dependent DNA repair inhibition. HEK293T ELG1-luciferase reporter, luminescence, 16 h; DNA damage induced by 5-fluorouridine. Potency, µM (highest dose often 46.1 µM), for the others: top-dose activity change, negative = inhibition, usual class: inhibitors. actives 2.3% (n = 330,000). AID 504467; note: potency is the fitted concentration of half-maximal effect; nearly all actives have a fitted effect of over 55% in size
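Step one: seed 2,000 cells per well. Step two: pin-transfer compound or DMSO alongside 5-fluorouridine. Step three: incubate 16 hr, 37 °C, 5% CO2. Step four: add ONE-Glo, wait 30 min, read luminescence.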
TDP1 cell noCPT – qHTS for Inhibitors of human tyrosyl-DNA phosphodiesterase 1 (TDP1): qHTS in cells in absence of CPT; DT40 Tdp1-/- hTDP1 cells, no CPT, ATP luminescence, 48 h; Potency, µM (highest dose often 46.2 µM), without a hit: at the top dose activity change, negative = growth inhibition, usual class: inhibitors; actives 15% (n = 420,000); AID 686978, 2013; note: potency is the fitted concentration of half-maximal effect; nearly all actives have a fitted effect of over 55% in size
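Readout: luminescence from CellTiter-Glo after 30 min in the dark at RT. Cells: DT40 Tdp1-/- with stable hTDP1, 400/well. Exposure: compounds alone, ≥48 hr, 37 °C.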
HT1080 IDH1KD tx – kills HT-1080 cells with IDH1 knockdown; actives 2% (n = 360,000); HT-1080 IDH1 knockdown viability, ATP luminescence, 48 h; Potency, µM (titrated, usually from 46.1 µM), without a hit: at the highest dose activity, negative = toxicity, usual class: cytotoxic; AID 686971;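 note: potency is the fitted concentration of half-maximal effect; 0% = DMSO wells and -100% = cell-free medium wells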
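HT-1080-IDH1KD cells (IDH1 knocked down), 750/well in RPMI with 5% FBS, treated with compound 48 h at 37 degrees C. Viability by CellTiter-Glo luminescence, normalised to DMSO and no-cell wells; concentration-response curves classed.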
IL1B secr inh – inhibitors of inflammasome signaling (IL-1 beta secretion) | THP-1 LPS/ATP IL-1B secretion, AlphaLISA, 16 h; active compounds read low | activity change, % at 57.5 µM | actives 4.7% (n = 360,000); in the data active = activity change below about -50%; inconclusive = mostly about -30% to -49%
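Secreted IL-1B measured by AlphaLISA bead assay after 16 h compound exposure of THP-1 cells; compounds (final up to 57.5 uM) added 1 h before LPS (250 ng/mL) and ATP (1.25 mM) stimulation; lower signal means less secretion.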
Starred values were filed as active, the others as inactive; ? = inconclusive; nt = not tested or not shown; [ ] = remark or other dose. Unless noted, calls come from the whole dose curve; as a rule, active = well fitted curve in the direction sought with a large enough effect; inconclusive = small, poorly fitted or top-dose-only effect, or another doubt; inactive = no such curve, though single readings can be large; an effect the other way counts as inactive or inconclusive. Unless noted, % is set by controls: 0 for no effect and ±100 for the full control effect.

SMILES | TDP1 cell CPT | HT1080NT lethal | ELG1 DNA repair | TDP1 cell noCPT | HT1080 IDH1KD tx | IL1B secr inh
CCCC#Cc1cnc2c(c1)C(=O)N([C@H](C)CO)C[C@@H](C)[C@H](CN(C)S(=O)(=O)c1cccc(OC)c1)O2 | ? | -1.3% | nt | 10.3µM* | -5.9% | ?
CCN1CCN(CCCNC(=O)Cn2nc(C)n3c(cc4c(OC)cccc43)c2=O)CC1 | 2.0% | nt | nt | -3.8% | nt | nt
Cc1cc(/C=C2\C(=N)N3N=C(CC(=O)N4CCOCC4)SC3=NC2=O)c(C)n1Cc1ccccc1 | 1.4% | 6.0% | 7.4% | 10.4% | 4.4% | 20.4
COc1cc(CNC(=O)c2ccc(NC(=O)N3CCCCc4ccccc43)cc2)cc(OC)c1OC | 18.4µM* | nt | nt | 10.3µM* | nt | nt
CCCC(=O)N(Cc1cc2cc(OC)ccc2[nH]c1=O)c1ccccc1OC | 14.6µM* | -0.6% | nt | ? | 4.0% | -13.9
O=[N+]([O-])c1ccc(S(=O)(=O)CC2CSc3nc4ccccc4n32)cc1 (stereo unspecified) | 13µM* | 0.4% | 1.6% | 11.6µM* | -9.5% | 57.2
CCCSc1ncc(Cl)c(C(=O)Nc2ccc(OC)cc2OC)n1 | ? | nt | nt | -17.7% | nt | nt
COc1ccc(-c2ccc(C)cc2)cc1[C@H]1[C@@H]2C=CCC[C@@]2(C)C(=O)N1Cc1ccccc1 | ? | ? | -1.4% | ? | ? | 4.2
CCc1nc2ccccc2c(C(=O)OCC(=O)Nc2ccc(NC(C)=O)cc2)c1C | 13µM* | 0.1% | ? | 20.6µM* | -16.5% | -8.4
CCN(CC(=O)Nc1cc(Cl)ccc1-n1cncn1)Cc1nc2ccccc2c(=O)[nH]1 | -18.0% | -10.3% | 8.2µM* | -20.2% | -0.6% | 1.8
COc1ccc(N(CC(=O)N2CC=C(c3ccccc3)CC2)S(=O)(=O)c2c(C)noc2C)cc1 | ? | 6.9% | ? | 23.1µM* | -3.6% | 9.2
CC1=Nc2cc(C(=O)N3CCCC3)ccc2Sc2c(C)ccc(C)c21 | ? | -6.3% | ? | ? | -23.5% | -7.3
COC(=O)c1cc(S(=O)(=O)N2CCC(c3ccccc3)C2)c[nH]1 (stereo unspecified) | 23.1µM* | ? | ? | ? | -1.9% | 30.9
Cc1ccc(-c2csc(=Nc3ccccc3)n2CCCO)cc1 | 16.4µM* | nt | nt | 10.3µM* | nt | nt
COCCCn1c(SCc2ccccc2)nc2cc(OC)c(OC)cc2c1=N | 23.1µM* | -29.2% | 16.4µM* | ? | -28.7% | -9.6
O=C(O)CC(c1ccccc1)N1C(=O)c2cccc([N+](=O)[O-])c2C1=O (stereo unspecified) | -1.0% | 5.4% | 0.1% | 7.9% | 8.9% | 15.6
Cc1ccc(-c2nc(C3CCCN(S(=O)(=O)c4ccc(C(C)(C)C)cc4)C3)no2)cc1 (stereo unspecified) | ? | 2.8% | 5.1% | ? | 11.4% | -1.5
COc1cccc(/C=N/n2c(-c3ccco3)nc3ccccc3c2=O)c1OC | ? | 18.8% | 5.17µM* | ? | 14.2% | -3.8
COc1ccccc1-c1nc(N2CCOCC2)c2ccccc2n1 | -2.3% | nt | nt | -26.5% | nt | nt
Cc1ccc(-n2c(C)cc(C(=O)COC(=O)c3c(C)noc3C)c2C)cc1 | 9.2µM* | -23.9% | ? | 9.2µM* | -20.5% | -58.0*
CCOc1ccccc1CNC(=O)CCCN1C(=O)COc2ccc(C)cc21 | ? | nt | nt | 18.4µM* | nt | nt
CCOC(=O)c1cnc2c(C)cc(C)cc2c1NCCc1ccc(OC)c(OC)c1 | 20.6µM* | nt | nt | 23.1µM* | nt | nt
COc1cccc(Nc2cc(C)c3ccccc3n2)c1 | -10.0% | -23.4% | ? | ? | ? | -54.6*
CC(=O)Nc1cccc(Nc2nc(-c3ccccc3F)nc3ccccc23)c1 | ? | -18.0% | 14.6µM* | ? | ? | -52.5*
Cc1ccc(-c2nn(-c3ccccc3)cc2CO)cc1 | 12.6% | -8.3% | ? | 3.8% | -13.9% | -22.9
SMILES | TDP1 cell CPT | HT1080NT lethal | ELG1 DNA repair | TDP1 cell noCPT | HT1080 IDH1KD tx | IL1B secr inh
O=C(Cc1cscn1)N1CCOc2ccc(CN3CCN(c4ccccn4)CC3)cc2C1 | -1.3%[9.04 µM] | nt | nt | -14.0% | nt | nt
CCOc1ccccc1NC(=O)c1c(NC(=O)CCC(=O)O)sc2c1CCCCC2 | -25.3% | 0.7% | -1.0% | -16.3% | 9.3% | 0.1
O=c1oc2cc(Br)ccc2n1CSC1=NCCS1 | 20.6µM* | -20.9% | ? | 18.4µM* | 7.6%[9.24 µM] | -65.5*
CCOC(=O)c1c(C)[nH]c(C(=O)OC(C)C(=O)Nc2ccccc2OC)c1C (stereo unspecified) | 16.4µM* | -29.2% | ? | ? | ? | -1.8
COC(=O)c1ccc2nc(NC(=O)C3CCCCC3)sc2c1 | ? | 9.5% | ? | 11.2% | 13.5% | 10.4
Cc1ccc(N(C(=O)Cn2nnc(-c3cccs3)n2)C(C(=O)NC2CCCC2)c2ccncc2)cc1 (stereo unspecified) | 23.1µM* | 10.7% | 9.7% | 20.6µM* | -0.1% | 19.3
CS(=O)(=O)NC1CCN(Cc2ccccc2)CC1 | 1.6% | 11.9% | -0.4% | 3.3% | 5.6% | 1.9
CC(C)C(=O)Nc1ccc2c(c1)nc(CCN1CCN(c3ccccn3)CC1)n2C | 21.6% | 21.2% | -3.7% | -8.8% | -0.6% | 9.0
Cc1cc(N2CCC(C(=O)Nc3ccc(Cl)cc3)CC2)n2nc(C)c(-c3ccc(Cl)cc3)c2n1 | -2.9% | nt | nt | 4.2% | nt | nt
O=C1CCC(C(=O)OCC(=O)N2N=C3/C(=C/c4ccccc4)CCCC3C2c2ccccc2)N1 (stereo unspecified) | ? | 2.1% | -21.3% | 23.1µM* | -12.2% | 14.0
